Bioassay records: PubChem, several laboratories
Compounds with a hit are over-represented: about 2.9% of the library has one in this group of screens.
dFosB activator = activators of mouse delta FosB homodimer | P13346 | purified delta FosB, TAMRA-CDK5 oligo fluorescence polarization; percent of positive-control signal above neutral wells | activation, % at 25 µM | 340,000 tested, 0.99% active | AID 493131;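 active = mean activation above about 17%, with every replicate also reaching it, limit read from the data, passing the limit was not always enough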
Target sequence (P13346 whole entry, looked up): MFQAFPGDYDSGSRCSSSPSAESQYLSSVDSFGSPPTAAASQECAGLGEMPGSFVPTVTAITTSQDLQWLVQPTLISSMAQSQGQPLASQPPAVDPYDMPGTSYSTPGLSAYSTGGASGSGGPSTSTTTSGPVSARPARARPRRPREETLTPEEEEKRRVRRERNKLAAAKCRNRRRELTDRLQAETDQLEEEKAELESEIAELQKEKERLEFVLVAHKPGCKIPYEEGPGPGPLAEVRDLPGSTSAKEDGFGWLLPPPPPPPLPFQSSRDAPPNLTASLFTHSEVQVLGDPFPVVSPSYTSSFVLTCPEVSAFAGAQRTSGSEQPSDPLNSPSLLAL
MEKK2 WT-MEK5 = raises or lowers MEK5 binding to wildtype human MEKK2 PB1 domain | bead flow cytometry, Alexa488-MEK5 binding to MEKK2 WT; actives lie on both sides | Q9Y2U5 | binding response (% of control), % at 10 µM | 290,000 tested, 1.1% active; in the data active = binding response below about 67% or above about 130%
FID counter = displaces DNA intercalator in HCV helicase counter-screen | DNA fluorescent intercalator displacement, fluorescence | inhibition, % at 7.9 µM | 290,000 tested, 0.17% active; in the data active = inhibition above about 37%;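 note: 0% = vehicle and 100% = reference compound; higher means more ethidium bromide displaced from hairpin DNA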
MEKK2 mut-MEK5 = signal of MEK5 binding to mutant human MEKK2 PB1 domain; AID 1530; percent response, % at 10 µM; 290,000 tested, 0.35% active; bead flow cytometry, Alexa488-MEK5 binding to MEKK2 mutant; in the data active = percent response above about 24%, passing the limit was not always enough
MEKK3 PB1 HTS = MEKK3-MEK5 PB1 interaction, increase or decrease; Q99759; bead-based flow cytometry, Alexa488-MEK5 binding to MEKK3; actives lie on both sides; 0 = blocked by unlabeled MEK5, 100 = vehicle; binding response (% of control), % at 10 µM; 290,000 tested, 1.4% active; AID 1529;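 active = binding response more than 3 SD above or below the average of its plate-row segment, actives on both sides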;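 note: Alexa488 bead fluorescence after subtracting the streptavidin-only scavenger bead signal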
MEKK2wt confirm = raises or lowers MEK5 binding to wildtype human MEKK2, retest; shares compounds with MEKK3 PB1 HTS; bead flow cytometry, Alexa488-MEK5 binding to MEKK2 WT; actives lie on both sides; binding response (% of control), % at 10 µM; 5,900 tested, 2.4% active; in the data active = binding response below about 16% or above about 210%; inactive = in between
MEKK2mut-MEK5 = signal of MEK5 binding to mutant human MEKK2, retest | shares compounds with MEKK3 PB1 HTS | bead flow cytometry, Alexa488-MEK5 binding to MEKK2 mutant | percent response, % at 10 µM | 5,900 tested, 2% active | AID 1893; in the data active = percent response mostly above about 71%, no sharp cut-off; inactive = mostly below about 38%;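 note: higher means compound restores mutant binding toward wildtype level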
MEKK3-MEK5 inh = confirmation of inhibitors of MEK5 binding to human MEKK3; shares compounds with MEKK3 PB1 HTS; bead flow cytometry, Alexa488-MEK5 binding to MEKK3; stronger effect = lower value; binding response (% of control), % at 10 µM; 5,900 tested, 1.8% active; AID 1894;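 active = binding response below 72% of control, or above a set upper limit, though filed actives all read lower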;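 note: 100% = DMSO only wells and 0% = binding blocked by excess unlabeled MEK5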
The depositor's hits bear a star; [ ] = another dose, or the depositor's remark.

How did CCC(=O)Nc1cccc(NC(=O)c2ccc(Br)cc2)c1 do in these assays?
dFosB activator: -1; MEKK2 WT-MEK5: 107; FID counter: -4; MEKK2 mut-MEK5: 1; MEKK3 PB1 HTS: 135*; MEKK2wt confirm: 94; MEKK2mut-MEK5: -12; MEKK3-MEK5 inh: 92

How did COc1ccc(/C=C/C(=O)N2CCN(S(=O)(=O)c3ccccc3)CC2)cc1OC do in these assays?
dFosB activator: -8; MEKK2 WT-MEK5: 89; FID counter: -22; MEKK2 mut-MEK5: -3; MEKK3 PB1 HTS: 98

Results for CCC(C)NCC(=O)Nc1ccc(-c2nc3cc(NC(=O)CNC(C)CC)ccc3o2)cc1 (configuration not stated) ?
dFosB activator: -5; MEKK2 WT-MEK5: 160*; FID counter: 10; MEKK2 mut-MEK5: 34*; MEKK3 PB1 HTS: 114; MEKK2wt confirm: 156; MEKK2mut-MEK5: 29; MEKK3-MEK5 inh: 108

Results for Cc1ccc(-n2cc(CN3CCC(CO)(Cc4cccc(C(F)(F)F)c4)CC3)cn2)cc1 ?
dFosB activator: 14; MEKK2 WT-MEK5: 227*; FID counter: 34; MEKK2 mut-MEK5: 123*; MEKK3 PB1 HTS: 112; MEKK2wt confirm: 152; MEKK2mut-MEK5: 17; MEKK3-MEK5 inh: 96

What do the screens show for `N#C/C(=C\c1cn(Cc2ccccc2)c2ccccc12)C(=O)NCc1ccco1`?
dFosB activator: 8; MEKK2 WT-MEK5: 100; FID counter: -6; MEKK2 mut-MEK5: -2; MEKK3 PB1 HTS: 101

How did OC(c1cc(C(F)(F)F)nc2c(C(F)(F)F)cccc12)C1CCCCN1 (configuration not stated) do in these assays?
dFosB activator: -115

Results for Cc1nnc(SCC(=O)NCc2ccccc2)n1-c1ccccc1 ?
dFosB activator: -5; MEKK2 WT-MEK5: 101; FID counter: -8; MEKK2 mut-MEK5: -1; MEKK3 PB1 HTS: 103

What do the screens show for `Cc1ccc(S(=O)(=O)N(C)C)cc1NC(=S)NNC(=O)C1CC1`?
dFosB activator: -7; MEKK2 WT-MEK5: 105; FID counter: 0; MEKK2 mut-MEK5: 0; MEKK3 PB1 HTS: 131*; MEKK2wt confirm: 99; MEKK2mut-MEK5: -1; MEKK3-MEK5 inh: 99

What do the screens show for `COc1cccc(NC(=O)c2nc3ncccn3n2)c1`?
dFosB activator: 4; MEKK2 WT-MEK5: 2.0*[inhibitor]; FID counter: -8; MEKK2 mut-MEK5: -18; MEKK3 PB1 HTS: 2.0*[inhibitor]; MEKK2wt confirm: 105; MEKK2mut-MEK5: 3; MEKK3-MEK5 inh: 102

Results for CC(=O)Nc1ccc(NC(=O)c2c(-c3ccccc3Cl)noc2C)c(C)c1 ?
dFosB activator: 0; MEKK2 WT-MEK5: 99; FID counter: -16; MEKK2 mut-MEK5: 0; MEKK3 PB1 HTS: 102

How did COc1ccc(/C=C/C(=O)NCC(=O)N/N=C/c2cc(Br)ccc2OC)cc1 do in these assays?
dFosB activator: 3; MEKK2 WT-MEK5: 105; FID counter: -4; MEKK2 mut-MEK5: 91*; MEKK3 PB1 HTS: 101; MEKK2wt confirm: 94; MEKK2mut-MEK5: -3; MEKK3-MEK5 inh: 96

How did COc1ccc(/C=N/Nc2nc(N3CCCC3)nc(N3CCCC3)n2)cc1 do in these assays?
dFosB activator: -2; MEKK2 WT-MEK5: 98; FID counter: -18; MEKK2 mut-MEK5: -2; MEKK3 PB1 HTS: 102

What do the screens show for `COCCN(C(=S)Nc1ccc(OC)cc1)C1CCN(C(C)=O)CC1`?
dFosB activator: -3; MEKK2 WT-MEK5: 102; FID counter: -2; MEKK2 mut-MEK5: 0; MEKK3 PB1 HTS: 99

How did COc1ccc(CCN2C(=O)C(Oc3ccccc3)C2c2ccc3c(c2)OCO3)cc1 (configuration not stated) do in these assays?
dFosB activator: -3; MEKK2 WT-MEK5: 108; FID counter: -2; MEKK2 mut-MEK5: 1; MEKK3 PB1 HTS: 150*; MEKK2wt confirm: 107; MEKK2mut-MEK5: -3; MEKK3-MEK5 inh: 102

Results for O=C(O)c1ccc(-c2nnc(-c3ccc([N+](=O)[O-])cc3)o2)cc1 ?
dFosB activator: -3; MEKK2 WT-MEK5: 115; FID counter: 1; MEKK2 mut-MEK5: 26*; MEKK3 PB1 HTS: 112; MEKK2wt confirm: 98; MEKK2mut-MEK5: -6; MEKK3-MEK5 inh: 93

Results for CC(NC(=O)C(=O)N/N=C/c1ccccc1)c1ccccc1 (configuration not stated) ?
dFosB activator: 10; MEKK2 WT-MEK5: 707*; FID counter: -1; MEKK2 mut-MEK5: 564*; MEKK3 PB1 HTS: 121; MEKK2wt confirm: 103; MEKK2mut-MEK5: 6; MEKK3-MEK5 inh: 102

Results for COc1ccc(NC(=O)C2CC(=O)N/C(=N/NC(=O)c3ccc(Cl)cc3)S2)cc1 (configuration not stated) ?
dFosB activator: -4; MEKK2 WT-MEK5: 110; FID counter: -25; MEKK2 mut-MEK5: 5; MEKK3 PB1 HTS: 107

Results for CCn1c(=S)sc2c(=O)n(CC(=O)Nc3cccc(Cl)c3)c(C)nc21 ?
dFosB activator: 8; MEKK2 WT-MEK5: 104; FID counter: -4; MEKK2 mut-MEK5: 2; MEKK3 PB1 HTS: 101

How did COc1ccc(-c2nnn(CC(=O)NC3CCCc4ccccc43)n2)cc1OC (configuration not stated) do in these assays?
dFosB activator: 0; MEKK2 WT-MEK5: 115; FID counter: -1; MEKK2 mut-MEK5: 5; MEKK3 PB1 HTS: 122*; MEKK2wt confirm: 102; MEKK2mut-MEK5: 1; MEKK3-MEK5 inh: 100

How did COC(=O)C(NC(=O)c1ccccc1)(Nc1cc(C)cc(C)n1)C(F)(F)F (configuration not stated) do in these assays?
dFosB activator: -9; MEKK2 WT-MEK5: 92; FID counter: 0; MEKK2 mut-MEK5: 6; MEKK3 PB1 HTS: 126*; MEKK2wt confirm: 104; MEKK2mut-MEK5: 1; MEKK3-MEK5 inh: 101

How did COc1cccc(-c2c(C(=O)N/N=C(\C)COc3ccccc3)nnn2-c2nonc2N)c1 do in these assays?
dFosB activator: -3; MEKK2 WT-MEK5: 99; FID counter: -23; MEKK2 mut-MEK5: -2; MEKK3 PB1 HTS: 106

Results for CCN(CC)c1ccc(/C=N/NC(=O)Nc2nonc2N)cc1 ?
dFosB activator: -2; MEKK2 WT-MEK5: 96; FID counter: -1; MEKK2 mut-MEK5: 0; MEKK3 PB1 HTS: 103

What do the screens show for `CCCCN1C(=O)C(CC(=O)NCC)SC1=Nc1ccccc1` (configuration not stated)?
dFosB activator: -10; MEKK2 WT-MEK5: 108; FID counter: -20; MEKK2 mut-MEK5: 6; MEKK3 PB1 HTS: 134*; MEKK2wt confirm: 95; MEKK2mut-MEK5: 4; MEKK3-MEK5 inh: 95

How did Oc1cc2c(cc1O)C1c3ccc(O)c(O)c3OCC1(O)C2 (configuration not stated) do in these assays?
dFosB activator: 6; MEKK2 WT-MEK5: 97; FID counter: -4; MEKK2 mut-MEK5: -2; MEKK3 PB1 HTS: 99
